This is part of a sample that, as a whole, favours compounds with a hit. Of some 83,000 tested, about 20% had one in any assay.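 Growth was measured after 48 h exposure to one concentration of compound in 96-well plates. Values under 10 count as active.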 A number with no mark means an inactive call. Active and inactive are the calls of the source.
Tests used:
Assay in all cases: NCI-60 one-dose screen, 48 h (100 = growth as untreated, 0 = no growth, -100 = all killed)
Conditions in all cases: 10 µM unless noted
HCT-15 colon = system: HCT-15 colon
HT29 colon = system: HT29 colon
SNB-75 CNS = system: SNB-75 CNS
SNB-19 CNS = system: SNB-19 CNS
U251 CNS = system: U251 CNS
PC-3 prostate = system: PC-3 prostate
SK-MEL-5 melanoma = system: SK-MEL-5 melanoma
UACC-62 melanoma = system: UACC-62 melanoma
LOX IMVI melanoma = system: LOX IMVI melanoma
SK-MEL-28 melanoma = system: SK-MEL-28 melanoma
SK-MEL-2 melanoma = system: SK-MEL-2 melanoma
EKVX NSCLC = system: EKVX NSCLC
SN12C renal = system: SN12C renal
UO-31 renal = system: UO-31 renal
TK-10 renal = system: TK-10 renal
ACHN renal = system: ACHN renal
CAKI-1 renal = system: CAKI-1 renal
A498 renal = system: A498 renal
CCRF-CEM leukemia = system: CCRF-CEM leukemia
MOLT-4 leukemia = system: MOLT-4 leukemia

SMILES	growth (HCT-15 colon)	growth (HT29 colon)	growth (SNB-75 CNS)	growth (SNB-19 CNS)	growth (U251 CNS)	growth (PC-3 prostate)	growth (SK-MEL-5 melanoma)	growth (UACC-62 melanoma)	growth (LOX IMVI melanoma)	growth (SK-MEL-28 melanoma)	growth (SK-MEL-2 melanoma)	growth (EKVX NSCLC)	growth (SN12C renal)	growth (UO-31 renal)	growth (TK-10 renal)	growth (ACHN renal)	growth (CAKI-1 renal)	growth (A498 renal)	growth (CCRF-CEM leukemia)	growth (MOLT-4 leukemia)
COc1cc2c(c(OC)c1O)C(=O)C(OC)C(c1ccc(O)c(O)c1)O2 (stereo not given)	3.6% (active)	46.8%	-8.14% (active)	21%	15.4%	-22.3% (active)	-23.6% (active)	29.3%	12.9%	56.2%	46.9%	46.8%	26.6%	44.8%	66.1%	21.6%	28.4%	-18.3% (active)	-5.15% (active)	9.18% (active)
CCN(CCC#N)c1ccccc1	108%	109%	98.6%	106%	103%	90.8%	111%	98.2%	102%	113%	106%	101%	90.8%	89.1%	117%	112%	97.7%	130%	93.6%	101%
CC(=O)OC[C@H]1O[C@@H](n2c(=O)cc(N)[nH]c2=O)C(OC(C)=O)[C@@H]1OC(C)=O (stereo not given in full)	99.7%	106%	75.9%	98.7%	97.7%	95.3%	99.5%	94.6%	99.9%	110%	105%	104%	103%	78.6%	97.8%	101%	88.8%	98.1%	111%	108%
COc1ccc(-c2cc(C(=O)Nc3ccc(Br)cc3)nc3[nH]c(=O)sc23)cc1	37%	50.1%	78.4%	36.5%	28.8%	34.8%	8.56% (active)	8.05% (active)	36.7%	38.5%	-5.01% (active)	37.2%	20.4%	28.6%	19.9%	54.8%	34.6%	-2.87% (active)	29.8%	27.8%
CCN1C(=O)N(CC)C2C1NN=c1s/c(=C\c3ccc(Br)cc3)c(=O)n12 (stereo not given)	11.4%	5.08% (active)	26.2%	21.4%	16.5%	18.6%	-4.8% (active)	39.9%	25.1%	59.9%	24.8%	38.2%	33.9%	35.4%	52.7%	29.2%	23.8%	12.6%	11.4%	12.6%
O=C1/C=C/[C@@H](O)[C@@H]2C[C@@H](O)C[C@H]2/C=C/CCC[C@H]([C@@H](O)CO)O1	95.3%	80.2%	84%	66.5%	69.1%	88.7%	4.48% (active)	62.5%	38.7%	38.8%	98.4%	96.6%	102%	68.3%	121%	109%	97.6%	64%	101%	103%
CN(C)c1ccc(/C=C\c2cccc[n+]2C)cc1	104%	34.4%	70.1%	31.8%	33%	11%	24.2%	81.3%	50%	56.6%	75.6%	23%	52.2%	59.5%	67.2%	77.3%	42.1%	13.4%	49.6%	74.4%
CCOC(=O)CCN(CCC(=O)OCC)c1ccccc1	101%	99.7%	93.9%	104%	92.5%	93%	96.4%	99.4%	95.8%	117%	96.7%	115%	110%	77.8%	101%	100%	116%	127%	61.7%	96.5%
COc1ccc(C(=O)N2N=C(c3ccc(F)cc3)CC2c2cn(-c3ccccc3)nc2-c2ccccc2)cc1 (stereo not given)	55.9%	37.6%	72.5%	80%	30.6%	71.6%	90.7%	61%	41.8%	71.9%	75.1%	70.9%	63%	68.1%	80.2%	86.5%	63.2%	93.2%	57.1%	42.2%
COc1cc(/C=C/c2cc(/C=C/c3ccc(O)c(OC)c3)n(C(=O)Nc3ccc(F)c(Cl)c3)n2)ccc1O	6.64% (active)	-33.6% (active)	-12.6% (active)	4.42% (active)	-1.59% (active)	-14.3% (active)	-73.9% (active)	-37.4% (active)	-20.9% (active)	7.89% (active)	-25% (active)	-17.7% (active)	2.06% (active)	-17% (active)	24%	5.73% (active)	-39.1% (active)	-13.6% (active)	0.872% (active)	-17.7% (active)
CCCCCCCCCCCCNC(=O)N[C@H](C(=O)N[C@H]1/C=C/OCCNC(=O)/C=C/[C@H](C(C)C)NC1=O)C(C)C	117%	34.9%	46.5%	47.1%	43.2%	51.1%	46.1%	55.4%	55.7%	46.3%	66.8%	86.5%	93.6%	93.5%	97.1%	115%	96.1%	96.1%	40.6%	51.3%
ClCc1c(Cl)c(Cl)c(Cl)c(CCl)c1Cl	4.87% (active)	-78.4% (active)	89%	58.7%	-25.4% (active)	8.08% (active)	61.3%	103%	-79% (active)	88.7%	87.7%	101%	41.5%	-21.7% (active)	-73.9% (active)	8.92% (active)	-76.4% (active)	89%	3.24% (active)	13.3%
O=C(Nc1cccc(Cl)c1)Nc1ccccc1Cl	93.6%	80.8%	89.4%	102%	87.3%	57.1%	102%	63.7%	89.1%	95.4%	98.5%	72.1%	81.5%	69.8%	88.5%	89.9%	71.4%	63.4%	84.7%	75%
CC1OC(n2c3ccccc3c3c4c(c5c6ccccc6[nH]c5c32)C(=O)N(CCN[C@H]2CCC[C@@H]2N)C4=O)CC(O)C1O (stereo not given in full)	82.6%	12.9%	24.1%	17%	14.5%	16.8%	23.7%	42.1%	20.3%	68.6%	74.5%	45.9%	17.9%	66.8%	52.8%	45.6%	85.7%	77.9%	27.1%	7.62% (active)
COc1cc(C2CC(c3ccccc3)=NN2C=O)ccc1Oc1nc2c(c(=O)n(C)c(=O)n2C)n1C (stereo not given)	87.9%	69.9%	92%	61.9%	86.5%	72.8%	59.2%	86.2%	55%	95.1%	101%	74.1%	49%	62.4%	110%	86.9%	79.4%	81.3%	77.9%	62.2%
CCOc1cc(/C=N\NC(=O)C[N+](C)(C)C)ccc1O	103%	105%	106%	117%	105%	99.6%	105%	111%	103%	117%	115%	98.7%	109%	113%	105%	103%	95.9%	115%	98.5%	28.5%

Reference: PubChem BioAssay (NCI)
